Drawing on PubChem BioAssay AID687043 (Milwaukee Institute for Drug Discovery, 2013), this text covers inhibition for 63 compounds.

What is called inhibition is the relative decrease from the control value, in per cent.

Hit rate of the full screen: of about 16,000 compounds, about 250 (1.6%) were called active. Only a selection was taken, and actives are over-represented in it overall. A number with no mark means an inactive call.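 The calls were made as follows: active = inhibition above the average over every tested compound plus 3 SD (cut at about 40% in these data); inactive = the rest.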

The assay has as its system Hepatitis C virus NS3 helicase. Kind of assay: HCV NS3 helicase inhibitors, primary screen, biochemical, fluorescence polarization, ChemBridge library (AID 687043). The following applies: NS3h Cy5-dT15 DNA binding, at 100 µM, hits give high values.
Consider `Cc1cccc(N2C(=O)S/C(=C/c3ccc(N(C)C)cc3)C2=O)c1`, for which the inhibition was 15.9%. Turning to `O=C1C2C3C=CC(C3)C2C(=O)N1/N=C\c1ccc(-c2ccccc2[N+](=O)[O-])o1` (stereo not drawn), the inhibition was 10.6%. As to `OCCNC1CCCc2c1[nH]c1ccc(-c3ccccc3)cc21` (stereo not drawn), the inhibition was 2.8%.

With `Cc1ccccc1NC(=O)C(=O)NCc1ccco1`, the inhibition is 10.2%. `Cc1ccc(C(=O)Nc2ccc(Cl)cc2)cc1[N+](=O)[O-]`: the inhibition was -9.5%. As to `CC(=O)Nc1c(C)cc(C2(c3cc(C)c(NC(C)=O)c(C)c3)CCCCC2)cc1C`, the inhibition is 2.3%. As to `O=C1NC(=Nc2ccc(F)cc2)S/C1=C/c1ccc(Br)cc1`, the inhibition is 4.6%.

Regarding `COC(=O)C1=C(C)NC2=C(C(=O)CC(c3ccc(OC)c(OC)c3)C2)C1c1ccc(OC)c(OC)c1` (stereo not drawn), the inhibition was 7.3%. For `FC(F)(F)c1ccc(/C=N\N2CCN(Cc3cccc4ccccc34)CC2)cc1`, the inhibition is 3.6%. Turning to `O=C(NCc1ccco1)/C(=C/c1cccc(Oc2ccccc2)c1)NC(=O)c1ccccc1`, the inhibition is 9.7%. To `CCOC(=O)C1=C(C)N=c2s/c(=C/c3c[nH]c4ccccc34)c(=O)n2C1c1ccc(F)cc1` (stereo not drawn) belongs -6.3%; to `C=C(C)COc1ccc2oc(C)c(C(=O)OC)c2c1`, 12.1%; to `Cc1ccccc1OCC(=O)Nc1ccc(OC(F)(F)F)cc1`, 2.3%. The same measure for `COc1ccccc1NC(=O)C(=O)NCc1ccccc1`: -0.6%; for `COc1ccc(C2(CNC(=O)c3ccc(F)cc3)CCCC2)cc1OC`: 8.8%; for `O=C(CCc1ccccc1)N1N=C(c2cccc([N+](=O)[O-])c2)CC1(O)C(F)(F)F` (stereo not drawn): 8.7%. As for `CCN1C(=O)/C(=C\c2cn(CCOc3ccccc3)c3ccccc23)SC1=S`, the inhibition is 11.7%.

With `CC(=O)Oc1ccccc1-c1nc2s/c(=C/c3ccco3)c(=O)n2n1`, the inhibition is 6.7%. Regarding `CCCCCCN1C(=O)C(=O)C(=C(O)c2ccccc2)C1c1ccccc1OC` (stereo not drawn), the inhibition was 1.4%.

`CCN(CC)c1ccc(C=C2C(=O)N(C)C(=O)N(C)C2=O)c(O)c1`: the inhibition was 120% (active). For `O=C(CSc1ccccn1)N1c2ccccc2Sc2ccccc21`, the inhibition was 10.2%.

Take `O=C(O)COc1ccc2c(=O)c(Oc3ccccc3Br)coc2c1`: the inhibition is 4.5%. For `CCOC(=O)C1=C(C)N=c2s/c(=C\c3ccc(C)o3)c(=O)n2C1c1cccc(OC)c1` (stereo not drawn), the inhibition was 20.2%. As to `O=c1oc(-c2ccco2)nc2ccc(Cl)cc12`, the inhibition is -3.4%. The same measure for `COc1ccc(CC(=O)Nc2cc(NC(=O)Cc3ccc(OC)cc3)cc(C(=O)NC(C)(C)C)c2)cc1`: 8.2%; for `CCOc1ccc(NC(=O)C2=C(C)NC(=S)NC2c2c(OC)ccc3ccccc23)cc1` (stereo not drawn): 6.9%. On to `O=C(Nc1cc(C(F)(F)F)ccc1Cl)C1CC(=O)N(c2ccc(Br)cc2)C1` (stereo not drawn), for which the inhibition is 2.2%. In the case of `CCOC(=O)C1=C(C)N=c2s/c(=C\c3ccc(F)cc3)c(=O)n2C1c1cccc(OC)c1` (stereo not drawn), the inhibition is 10%. Regarding `CC(C)n1c(O)c(C2=c3ccccc3=NC2=O)sc1=S`, the inhibition is 6.8%. For the compound `C=CCN1C(=O)/C(=C\c2cc(Cl)c(O)c(Cl)c2)SC1=S`, the inhibition was 21.3%. As for `Cn1c(=O)n(CCOc2ccc(Br)cc2)c2ccccc21`, the inhibition is 13.9%.

For `Clc1ccc(Cn2c(CNc3ccc(Cl)cc3)nc3ccccc32)cc1`, the inhibition was 9.9%. As to `COc1ccc(-c2nc3sc(-c4ccc(OC)cc4)nc3s2)cc1`, the inhibition was 6%. For `COC(=O)c1ccccc1NC(=O)c1ccc(Cl)cc1`, the inhibition is -2.8%.

Consider `CCC1=NN2C(=N)/C(=C/c3cc(Br)c(OCc4ccc(F)cc4)c(OC)c3)C(=O)N=C2S1`, for which the inhibition was 10.4%.

On to `O=C1NC(=O)C(=Cc2cc([N+](=O)[O-])cc(Br)c2O)C(=O)N1`, for which the inhibition was 48.9% (active). Turning to `O=C(c1cnn2c(C(F)(F)F)cc(-c3cccs3)nc12)N1CCCc2ccccc21`, the inhibition is 14.1%.

For `O=C(NNC(=O)c1ccc(-c2ccccc2)cc1)Nc1ccccc1`, the inhibition was 6.7%. As to `Cc1cc(NC(=O)c2ccc(-c3cccc([N+](=O)[O-])c3)o2)ccc1NC(=O)c1ccco1`, the inhibition was 14.7%. `O=C(NC(=S)Nc1ccc2oc(-c3cccnc3)nc2c1)c1ccc(Cl)cc1`: the inhibition was -3.5%. With `Cc1cc(/C=C(/C#N)C(=O)Nc2ccc(F)cc2)c(C)n1-c1ccc(Cl)cc1`, the inhibition was -2.8%. `Cn1c(=O)c2c(nc(Sc3ncn[nH]3)n2C)n(C)c1=O`: the inhibition was -6.5%. On to `C=CCOc1ccccc1C=C1C(=O)NC(=O)NC1=O`, for which the inhibition is 34.9%. With `CCOC(=O)c1cc2n(n1)C(C(F)(F)F)CC(c1ccco1)N2` (stereo not drawn), the inhibition was 1.4%.

In the case of `COc1ccc(C(=O)Nc2ccc(Br)cc2C)c(OC)c1`, the inhibition was 24.4%. In the case of `Cc1ccc(/C=C/C(=O)Nc2ccc(Br)cc2)o1`, the inhibition was 42.5% (active). For `Cc1cc(C)n(C(=O)COc2cccc3ccccc23)n1`, the inhibition was 7.8%. With `COc1ccc(/C=c2\sc3n(c2=O)C(c2ccc(OC)cc2)C(C(=O)OC(C)C)=C(C)N=3)cc1` (stereo not drawn), the inhibition was -0.7%. For the compound `O=C(Cn1cncn1)c1ccc(F)c(F)c1`, the inhibition was -2.3%. Take `COC(=O)C(NC(=O)c1ccccc1)C12CC3CC(CC(C3)C1)C2` (stereo not drawn): the inhibition is 7.5%.

Consider `Cc1ccc(N2C(=O)NC(=O)/C(=C\c3ccc(I)cc3)C2=O)cc1`, for which the inhibition was 12.1%. With `CC(C)Nc1nc(-c2ccc(Cl)cc2)nc2ccccc12`, the inhibition was 19.8%. As to `O=C(c1nn2c(c1Cl)NC(c1cccs1)CC2C(F)(F)F)N1CCN(c2ccc(F)cc2)CC1` (stereo not drawn), the inhibition was 5.2%. In the case of `Cc1ccc(N2C(=O)CC(NCc3ccc(F)cc3)C2=O)cc1` (stereo not drawn), the inhibition was 5%.

For the compound `O=C(NC(c1ccccc1)c1ccccc1)c1ccc([N+](=O)[O-])cc1Cl`, the inhibition was 14.7%. With `COc1ccc(/C=C2\C(=O)NC(=S)N(c3ccc(Br)cc3)C2=O)cc1`, the inhibition was 5.9%.

Turning to `N/C(=N/OC(=O)c1ccccc1F)c1ccc(Br)cc1`, the inhibition was -3.4%. In the case of `Cc1cccc(-c2cc(NC(=O)COc3ccc(Cl)cc3Cl)n[nH]2)c1`, the inhibition was -2.4%. `CSc1ccc(C(C2=C(O)CC(C)(C)CC2=O)C2C(=O)CC(C)(C)CC2=O)cc1` (stereo not drawn): the inhibition is 5.7%.

With `CCC(=O)N1CCN(c2ccc(C(=O)c3ccccc3)cc2F)CC1`, the inhibition was -2.8%. `COc1ccc(OC)c(N(CC(=O)Nc2cccc(Br)c2)S(C)(=O)=O)c1`: the inhibition was 9.1%. `Cc1ccc(NC(=O)c2ccc3c(c2)OCCO3)c([N+](=O)[O-])c1`: the inhibition was 20.8%. For `O=c1oc2ccc3ccccc3c2cc1-c1ccc(I)cc1`, the inhibition was 4.2%.
